Results as given in article PMC5700166.

Columns and labels:
Assay in all cases: protein-binding microarray (PBM); PBM: ~300 nM protein, 6 mM HEPES pH 7.8, 80 mM KCl, 0.5 mM EDTA, 0.5 mM EGTA, 6% glycerol, 35 ng/ul poly-dIdC, 1% milk, 1 h, room temperature; Ap Aiptasia and Nv Nematostella (sea anemones) / Co Capsaspora / Aq Amphimedon (sponge) / Dm Drosophila / Hu human; RHD is the Rel homology domain; high values mean tight binding
Conditions in all cases: dsDNA, one strand shown
GST-Ap-NF-kB RHD = target: T1, GST-Ap-NF-kB RHD (Exaiptasia pallida (Aiptasia), UniProt A0A913YAJ5 2-422)
T1 sequence: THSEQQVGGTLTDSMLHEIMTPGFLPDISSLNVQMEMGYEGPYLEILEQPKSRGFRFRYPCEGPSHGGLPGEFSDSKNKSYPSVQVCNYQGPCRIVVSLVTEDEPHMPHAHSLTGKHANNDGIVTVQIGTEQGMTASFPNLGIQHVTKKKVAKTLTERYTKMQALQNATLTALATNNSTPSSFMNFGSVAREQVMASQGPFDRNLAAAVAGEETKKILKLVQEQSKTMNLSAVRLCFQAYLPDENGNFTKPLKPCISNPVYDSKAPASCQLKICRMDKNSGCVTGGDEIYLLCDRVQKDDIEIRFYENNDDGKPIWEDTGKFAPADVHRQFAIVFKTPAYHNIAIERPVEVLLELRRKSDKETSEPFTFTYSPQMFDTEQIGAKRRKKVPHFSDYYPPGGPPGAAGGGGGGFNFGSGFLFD

[1] = target: T2, GST-Nv-NF-kB (Cys allele) (Nematostella vectensis, UniProt E5G601 2-411)
T2 sequence: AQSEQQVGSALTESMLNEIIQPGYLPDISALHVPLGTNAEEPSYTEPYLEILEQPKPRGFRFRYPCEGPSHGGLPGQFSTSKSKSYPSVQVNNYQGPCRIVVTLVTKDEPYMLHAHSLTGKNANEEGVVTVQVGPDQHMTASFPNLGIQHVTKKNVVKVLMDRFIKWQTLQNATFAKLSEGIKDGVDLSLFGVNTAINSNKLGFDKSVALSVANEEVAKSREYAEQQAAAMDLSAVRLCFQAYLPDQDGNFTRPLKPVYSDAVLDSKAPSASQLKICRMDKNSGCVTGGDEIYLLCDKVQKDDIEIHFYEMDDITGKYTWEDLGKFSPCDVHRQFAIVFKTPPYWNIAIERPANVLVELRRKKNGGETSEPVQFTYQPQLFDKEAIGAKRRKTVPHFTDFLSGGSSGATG

GST-Co-NF-kB = target: T3, GST-Co-NF-kB (Capsaspora owczarzaki, UniProt F1ARL5 200-546)
T3 sequence: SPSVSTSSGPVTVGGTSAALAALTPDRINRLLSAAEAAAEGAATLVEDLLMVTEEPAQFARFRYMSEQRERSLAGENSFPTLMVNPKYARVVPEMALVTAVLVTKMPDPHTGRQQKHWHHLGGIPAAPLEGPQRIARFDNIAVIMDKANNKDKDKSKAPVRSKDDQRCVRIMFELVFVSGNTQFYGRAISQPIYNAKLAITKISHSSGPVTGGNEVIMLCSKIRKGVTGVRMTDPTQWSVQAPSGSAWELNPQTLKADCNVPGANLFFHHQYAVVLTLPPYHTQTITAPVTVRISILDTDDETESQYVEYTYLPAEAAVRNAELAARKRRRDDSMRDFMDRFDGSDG

GST-Dm-Relish = target: T4, GST-Dm-Relish (Drosophila melanogaster, UniProt Q94527 99-473)
T4 sequence: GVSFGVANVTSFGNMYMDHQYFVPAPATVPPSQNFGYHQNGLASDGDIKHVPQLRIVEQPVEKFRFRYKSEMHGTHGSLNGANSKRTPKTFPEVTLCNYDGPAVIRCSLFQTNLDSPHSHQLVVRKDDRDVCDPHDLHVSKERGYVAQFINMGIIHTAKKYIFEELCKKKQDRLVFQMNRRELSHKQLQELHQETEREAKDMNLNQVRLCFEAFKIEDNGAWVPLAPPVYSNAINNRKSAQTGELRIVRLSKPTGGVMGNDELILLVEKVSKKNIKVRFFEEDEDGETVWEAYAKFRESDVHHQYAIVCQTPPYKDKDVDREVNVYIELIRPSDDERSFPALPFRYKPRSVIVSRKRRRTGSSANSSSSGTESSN

GST-Aq-NF-kB = target: T5, GST-Aq-NF-kB (Amphimedon queenslandica, UniProt A9Y5G7 2-389)
T5 sequence: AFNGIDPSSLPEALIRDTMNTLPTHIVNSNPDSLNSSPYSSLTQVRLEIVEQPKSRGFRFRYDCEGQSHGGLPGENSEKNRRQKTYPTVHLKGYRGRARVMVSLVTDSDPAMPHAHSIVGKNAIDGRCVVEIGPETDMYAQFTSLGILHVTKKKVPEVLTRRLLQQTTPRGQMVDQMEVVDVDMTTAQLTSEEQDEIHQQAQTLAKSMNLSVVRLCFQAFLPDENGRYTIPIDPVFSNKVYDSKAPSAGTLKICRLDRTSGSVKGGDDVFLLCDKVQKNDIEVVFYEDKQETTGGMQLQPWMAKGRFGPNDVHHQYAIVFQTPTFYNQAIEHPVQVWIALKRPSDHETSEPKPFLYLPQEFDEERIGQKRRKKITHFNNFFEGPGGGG

GST-Hu-p50 = GST-Hu-p50 (Homo sapiens, UniProt P19838 7-356)
GST-Hu-p50, sequence (P19838 7-356): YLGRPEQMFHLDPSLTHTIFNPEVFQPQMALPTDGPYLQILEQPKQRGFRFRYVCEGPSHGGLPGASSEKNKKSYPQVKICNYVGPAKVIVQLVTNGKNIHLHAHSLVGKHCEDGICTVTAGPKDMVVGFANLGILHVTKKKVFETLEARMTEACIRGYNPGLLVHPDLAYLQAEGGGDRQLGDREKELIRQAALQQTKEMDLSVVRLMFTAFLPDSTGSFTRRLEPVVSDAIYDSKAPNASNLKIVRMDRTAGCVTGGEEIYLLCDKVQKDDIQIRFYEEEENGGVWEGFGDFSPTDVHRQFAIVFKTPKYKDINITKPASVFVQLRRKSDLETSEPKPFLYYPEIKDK

| Sequence | binding signal (GST-Ap-NF-kB RHD) [z-score] | binding signal [1] [z-score] | binding signal (GST-Co-NF-kB) [z-score] | binding signal (GST-Dm-Relish) [z-score] | binding signal (GST-Aq-NF-kB) [z-score] | binding signal (GST-Hu-p50) [z-score] |
| --- | --- | --- | --- | --- | --- | --- |
| CCGATTAACATCAGAACATCCCCTGATGTTAATCGGGTCTTGATTCGCTTGACGCTGCTG | 6.05 | 6.64 | 3.09 | 6.69 | 5.97 | 5.45 |
| CCGATTAACATCAAAATTCCCGTTGATGTTAATCGGGTCTTGATTCGCTTGACGCTGCTG | 3.98 | 6.87 | 4.03 | 5.57 | 6.15 | 5.26 |
| CCGATTAACATCAGAAACTTCCCTGATGTTAATCGGGTCTTGATTCGCTTGACGCTGCTG | 4.46 | 5.22 | 2.41 | 4.16 | 5.51 | 4.25 |
| CCGATTAACATCAAGAGTCCCCCTGATGTTAATCGGGTCTTGATTCGCTTGACGCTGCTG | 7.54 | 5.23 | 5.05 | 5.74 | 5.26 | 5.46 |
| CCGATTAACATCAGGGGATATACTGATGTTAATCGGGTCTTGATTCGCTTGACGCTGCTG | 5.2 | 4.91 | 3.57 | 7.81 | 4.48 | 4.04 |
| CCGATTAACATCAATCCACCCCCTGATGTTAATCGGGTCTTGATTCGCTTGACGCTGCTG | 3.95 | 3.33 | 4.65 | 2.99 | 3.63 | 4.45 |
| CCGATTAACATCAAACCACCCCCTGATGTTAATCGGGTCTTGATTCGCTTGACGCTGCTG | 3.91 | 3.14 | 3.81 | 2.92 | 3.77 | 4.3 |
| CCGATTAACATCAAACTCCCCCGTGATGTTAATCGGGTCTTGATTCGCTTGACGCTGCTG | 6.89 | 5.44 | 7.66 | 5.92 | 5.84 | 6.48 |
| CCGATTAACATCAGGGATTTTTATGATGTTAATCGGGTCTTGATTCGCTTGACGCTGCTG | 5.66 | 6.48 | 1.77 | 7.93 | 6.66 | 5.31 |
| CCGATTAACATCAGGGGACGTTATGATGTTAATCGGGTCTTGATTCGCTTGACGCTGCTG | 4.77 | 5 | 3.19 | 2.7 | 4.72 | 4.56 |
| CCGATTAACATCAAAATAGCCCCTGATGTTAATCGGGTCTTGATTCGCTTGACGCTGCTG | 5.32 | 5.99 | 1.88 | 4.12 | 5.87 | 5.38 |
| CCGATTAACATCAAAATTCCCGATGATGTTAATCGGGTCTTGATTCGCTTGACGCTGCTG | 4.37 | 6.05 | 4.55 | 5.06 | 4.93 | 4.38 |
| CCGATTAACATCAGGAGACCCCCTGATGTTAATCGGGTCTTGATTCGCTTGACGCTGCTG | 5.3 | 3.64 | 1.61 | 5.66 | 6.55 | 4.1 |
| CCGATTAACATCAAAAATGCCCCTGATGTTAATCGGGTCTTGATTCGCTTGACGCTGCTG | 4.41 | 6.79 | 2.95 | 5.68 | 6.07 | 5.92 |
| CCGATTAACATCACAAATACCCCTGATGTTAATCGGGTCTTGATTCGCTTGACGCTGCTG | 5.46 | 4.42 | 4.04 | 3.75 | 4.3 | 5.3 |
| CCGATTAACATCAAAAGCCCCCTTGATGTTAATCGGGTCTTGATTCGCTTGACGCTGCTG | 6.3 | 6.73 | 1.89 | 7.9 | 6.88 | 6.5 |
| CCGATTAACATCAATAAAATCCCTGATGTTAATCGGGTCTTGATTCGCTTGACGCTGCTG | 4.23 | 4.4 | 2.13 | 6.47 | 4.79 | 4.24 |
| CCGATTAACATCAGGGGCTTACCTGATGTTAATCGGGTCTTGATTCGCTTGACGCTGCTG | 4.59 | 6.21 | 1.88 | 5.58 | 7.25 | 4.8 |
| CCGATTAACATCAGGGAAACTTATGATGTTAATCGGGTCTTGATTCGCTTGACGCTGCTG | 3.98 | 6.28 | 5.54 | 2.25 | 6.43 | 4.53 |
| CCGATTAACATCAAGGGGGGACTTGATGTTAATCGGGTCTTGATTCGCTTGACGCTGCTG | 4.76 | 5.56 | 5.68 | 5.09 | 5.14 | 5.19 |
| CCGATTAACATCAGGAGATCCCCTGATGTTAATCGGGTCTTGATTCGCTTGACGCTGCTG | 7.87 | 8.09 | 2.55 | 8.66 | 8.6 | 5.88 |
| CCGATTAACATCAGGGGGGTTACTGATGTTAATCGGGTCTTGATTCGCTTGACGCTGCTG | 7.07 | 4.42 | 4.24 | 8 | 5.46 | 5.29 |
| CCGATTAACATCACGGAATTCCCTGATGTTAATCGGGTCTTGATTCGCTTGACGCTGCTG | 6.01 | 6.74 | 3.4 | 7.05 | 7.07 | 4.62 |
| CCGATTAACATCAAAAACCACCCTGATGTTAATCGGGTCTTGATTCGCTTGACGCTGCTG | 4.27 | 3.46 | 2.76 | 7.76 | 4.53 | 5.64 |
| CCGATTAACATCAAAAAACCCCGTGATGTTAATCGGGTCTTGATTCGCTTGACGCTGCTG | 7.4 | 7.45 | 3.92 | 8.97 | 7.03 | 6.45 |
| CCGATTAACATCACGAAAACCCCTGATGTTAATCGGGTCTTGATTCGCTTGACGCTGCTG | 6.45 | 5.36 | 2.45 | 7.06 | 5.3 | 6.06 |
